The values below come from the supplement of paper PMC8285479.

For the test, the system named is NCI-H1944. Nature of the test: normalised cell viability (NPI; 0 = phenylarsine oxide control, 1 = DMSO control) (fraction of DMSO control); NCI-H1944 is a non-small cell lung cancer line; higher = more viable cells (less compound toxicity). As to conditions: 6 days.
[1] abbreviates: glucocorticoid arm: hydrocortisone 2.75 uM co-treatment, compound 1 µM.
The mark [2] stands for this setting: glucocorticoid arm: hydrocortisone 2.75 uM co-treatment, compound 5 µM.
The mark [3] stands for this setting: glucocorticoid arm: hydrocortisone 2.75 uM pre-treated 2 days and continued, compound 1 µM.
The mark [4] stands for this setting: glucocorticoid arm: hydrocortisone 2.75 uM pre-treated 2 days and continued, compound 5 µM.
Where [5] appears, read: glucocorticoid arm: vehicle, compound 1 µM.
[6] abbreviates: glucocorticoid arm: vehicle, compound 5 µM.

Where a name gives a salt, the structure may show the parent alone. ± gives the standard deviation of the averaged measurements. Over roughly 1,900 compounds, “normalised cell viability (NPI; 0 = phenylarsine oxide control, 1 = DMSO control)” has its median near 1; the lowest 2% begin near 0.039. This is one part of a sample in which the lowest values are shown more often than they occur.
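Also: CTB read-out in 384-well plates, triplicate wells, NPI normalised per plate against 1 µM phenylarsine oxide (0) and 0.1% DMSO (1) controls.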

Consider `OC(CCN1CCCCC1)(c1ccccc1)C1CCCCC1` (racemic) [DL-Trihexyphenidyl hydrochloride], for which the normalised cell viability runs as follows: under setting [1], 0.99967 ± 0.00058; under setting [2], 0.998 ± 0.013; under setting [3], 1.03 ± 0.021; under setting [4], 1.02 ± 0.011; under setting [5], 0.995 ± 0.007; under setting [6], 1.001 ± 0.0085.
Regarding `CC(C)(C(=O)O)c1ccc(C(O)CCCN2CCC(C(O)(c3ccccc3)c3ccccc3)CC2)cc1` (stereo not drawn) [Fexofenadine hydrochloride], the normalised cell viability runs as follows: under setting [1], 1.006 ± 0.0069; under setting [2], 1 ± 0.013; under setting [3], 0.997 ± 0.013; under setting [4], 0.99 ± 0.01; under setting [5], 1.003 ± 0.0058; under setting [6], 0.9967 ± 0.0035.
`CC(C)(C(=O)O)c1ccc(C(O)CCCN2CCC(C(O)(c3ccccc3)c3ccccc3)CC2)cc1` (stereo not drawn) [Fexofenadine HCl]: the normalised cell viability came to 1.03 ± 0.01 under setting [1]; 1.02 ± 0.021 under setting [2]; 1.037 ± 0.0058 under setting [3]; 1.05 ± 0.011 under setting [4]; 0.999 ± 0.011 under setting [5]; 0.998 ± 0.01 under setting [6].
Turning to `COc1ccc2c3n(c(=NC(=O)c4cccnc4)nc2c1OC)CCN3`, the normalised cell viability came out at 0.911 ± 0.004 under setting [1]; 0.628 ± 0.018 under setting [2]; 0.901 ± 0.012 under setting [3]; 0.663 ± 0.033 under setting [4]; 0.9907 ± 0.0049 under setting [5]; 0.85 ± 0.029 under setting [6].
Turning to `O=C(Nc1cccc(Nc2ncc(Br)c(NCCc3cnc[nH]3)n2)c1)N1CCCC1`, the normalised cell viability under setting [1] was 0.955 ± 0.015; the normalised cell viability under setting [2] worked out at 0.805 ± 0.016; the normalised cell viability under setting [3] is 0.939 ± 0.0062; the normalised cell viability under setting [4] came out at 0.859 ± 0.02; the normalised cell viability under setting [5] was determined as 0.917 ± 0.0095; the normalised cell viability under setting [6] is 0.635 ± 0.029.
With `CCCn1c(=O)c2[nH]c(-c3ccc(S(=O)(=O)O)cc3)nc2n(CCC)c1=O` [1,3-Dipropyl-8-p-sulfophenylxanthine], the normalised cell viability was 0.9873 ± 0.0049 under setting [1]; 0.99 ± 0.01 under setting [2]; 0.994 ± 0.01 under setting [3]; 0.986 ± 0.034 under setting [4]; 0.996 ± 0.016 under setting [5]; 0.996 ± 0.0061 under setting [6].
In the case of `Cc1cc(N)c2ccccc2[n+]1CCCCCCCCCC[n+]1c(C)cc(N)c2ccccc21` [Dequalinium chloride hydrate], the normalised cell viability reads like this: under setting [1], 0.888 ± 0.026; under setting [2], 0.0383 ± 0.0062; under setting [3], 0.963 ± 0.016; under setting [4], 0.0385 ± 0.0016; under setting [5], 0.991 ± 0.013; under setting [6], 0.00579 ± 0.0022.
As to `OC[C@H]1O[C@@H](n2cnc3c2N=CNC[C@H]3O)C[C@@H]1O` [Pentostatin], the normalised cell viability is, setting by setting: under setting [1], 1.02 ± 0.011; under setting [2], 1.01 ± 0.022; under setting [3], 1.03 ± 0.011; under setting [4], 1.04 ± 0.01; under setting [5], 1.013 ± 0.0058; under setting [6], 1.01 ± 0.011.
As for `N[C@@H](Cc1ccc(O)c(I)c1)C(=O)O` [3-Iodo-L-tyrosine], the normalised cell viability under setting [1] turned out to be 0.982 ± 0.01; the normalised cell viability under setting [2] was determined as 0.973 ± 0.035; the normalised cell viability under setting [3] was 0.991 ± 0.006; the normalised cell viability under setting [4] was 0.996 ± 0.066; the normalised cell viability under setting [5] was determined as 0.999 ± 0.011; the normalised cell viability under setting [6] worked out at 0.998 ± 0.01.
`N[C@H](CO)C(=O)O` [D-Serine]: the normalised cell viability by setting is: under setting [1], 1.013 ± 0.0058; under setting [2], 1.04 ± 0.06; under setting [3], 0.896 ± 0.27; under setting [4], 1.02 ± 0.01; under setting [5], 1.02; under setting [6], 1.017 ± 0.0058.
Take `CN1CCc2cc(O)c(O)cc2C(c2ccccc2)C1` (stereo not drawn): the normalised cell viability came to 1 ± 0.0087 under setting [1]; 1.02 ± 0.022 under setting [2]; 0.876 ± 0.23 under setting [3]; 1.01 ± 0.02 under setting [4]; 1.02 under setting [5]; 1.023 ± 0.0058 under setting [6].
Turning to `CCCS(=O)(=O)Nc1ccc(F)c(C(=O)c2c[nH]c3ncc(-c4ccc(Cl)cc4)cc23)c1F` [Vemurafenib (PLX4032)], the normalised cell viability is 1.05 ± 0.011 under setting [1]; 0.997 ± 0.029 under setting [2]; 1.03 under setting [3]; 1.01 ± 0.026 under setting [4]; 1.017 ± 0.0058 under setting [5]; 1.007 ± 0.0058 under setting [6].
On to `CCCS(=O)(=O)Nc1ccc(F)c(C(=O)c2c[nH]c3ncc(-c4ccc(Cl)cc4)cc23)c1F` [vemurafenib], for which the normalised cell viability reads like this: under setting [1], 1.04 ± 0.011; under setting [2], 1.14 ± 0.02; under setting [3], 1.03 ± 0.01; under setting [4], 1.08 ± 0.01; under setting [5], 1.01 ± 0.01; under setting [6], 1.037 ± 0.0058.
